Data: PubChem BioAssay (Tox21)
Records with an inconclusive call do not appear. Active and inactive are the calls of the source. Unless noted, calls come from the whole dose curve; as a rule, active = well fitted curve in the direction sought with a large enough effect in the repeat runs; inconclusive = weak or mixed curves; inactive = no such curve, though single readings can be large; an effect the other way counts as inactive or inconclusive.

Experiments:
[1] = qHTS RealTime-Glo MT Cell Viability Assay in HepG2 cells - 32 hour (AID 1224877); note: nearly all actives have a fitted effect of over 55% in size
In short: (§1)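 HepG2 suspension premixed with RealTime-Glo reagents is plated at 600 cells per well and left 5 h at 37 C/5% CO2. Compounds in DMSO then go in, and bioluminescence reflecting viable cell number is recorded over 40 h.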

[2] = A CellTox Green Cytotoxicity Assay to monitor cytotoxicity in HepG2 cells - 24 hour (AID 1224878); note: nearly all actives have a fitted effect of over 45% in size
In short: (§2)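 Cytotoxicity was tracked as dead-cell DNA fluorescence in HepG2 cells treated with test compounds at 37 C; each time-point value comes from one kinetic series spanning 0, 8, 16, 24, 32 and 40 h.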

[3] = A CellTox Green Cytotoxicity Assay to monitor cytotoxicity in HepG2 cells - 40 hour (AID 1224879); note: nearly all actives have a fitted effect of over 40% in size
In short: as §2

[4] = qHTS RealTime-Glo MT Cell Viability Assay in HEK293 cells - 0 hour (AID 1224880); note: top concentration of the series differs between compounds; nearly all actives have a fitted effect of over 45% in size
In short: (§3)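 Kinetic, non-lysing viability readout. Seed HEK293 (600/well) with reagent, incubate 5 h at 37 C/5% CO2, pin 23 nL compound in DMSO, incubate at 37 C, read luminescence at 0, 8, 16, 24, 32, 40 h.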

[5] = A CellTox Green Cytotoxicity Assay to monitor cytotoxicity in HepG2 cells - 0 hour (AID 1224882); note: nearly all actives have a fitted effect of over 35% in size
In short: as §2

[6] = A CellTox Green Cytotoxicity Assay to monitor cytotoxicity in HepG2 cells - 32 hour (AID 1224883); note: nearly all actives have a fitted effect of over 50% in size
In short: as §2

[7] = A CellTox Green Cytotoxicity Assay to monitor cytotoxicity in HEK293 cells - 8 hour (AID 1224884); note: nearly all actives have a fitted effect of over 35% in size
In short: (§4)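 Real-time, in one plate: 600 HEK293 cells/well with dead-cell DNA dye, pinned compound after 5 h, 37 C incubation over 40 h; viable cells give no appreciable fluorescence.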

[8] = qHTS RealTime-Glo MT Cell Viability Assay in HepG2 cells - 16 hour (AID 1224885); note: nearly all actives have a fitted effect of over 50% in size
In short: as §1

[9] = qHTS RealTime-Glo MT Cell Viability Assay in HEK293 cells - 8 hour (AID 1224887); note: top concentration of the series differs between compounds; nearly all actives have a fitted effect of over 50% in size
In short: as §3

[10] = A CellTox Green Cytotoxicity Assay to monitor cytotoxicity in HEK293 cells - 16 hour (AID 1224888); note: nearly all actives have a fitted effect of over 35% in size
In short: as §4

[11] = qHTS RealTime-Glo MT Cell Viability Assay in HepG2 cells - 0 hour (AID 1224889); note: nearly all actives have a fitted effect of over 50% in size
In short: as §1

[12] = A CellTox Green Cytotoxicity Assay to monitor cytotoxicity in HepG2 cells - 8 hour (AID 1224890); note: nearly all actives have a fitted effect of over 45% in size
In short: as §2

[13] = qHTS assay to identify small molecule antagonists of the estrogen receptor alpha (ER-alpha) signaling pathway using the BG1 cell line in the presence of 0.1 nM 17-beta-estradiol - cell viability counter screen (AID 1259241); note: nearly all actives have a fitted effect of over 40% in size
In short: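 CellTiter-Fluor read (30 min, 37C) on ER-alpha/ERE-luc VM7Luc4E2 cells; 22 hr compound treatment; agonist 0.1 nM E2 final; same-well multiplex.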

[14] = qHTS assay to identify small molecule antagonists of the androgen receptor (AR) signaling pathway using the MDA cell line in the presence of 0.5 nM R1881 - cell viability counter screen (AID 1259242); note: nearly all actives have a fitted effect of over 45% in size
In short: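 Cells seeded at 3,000/well and allowed 5 hr at 37C, 0% CO2 before compound transfer and R1881 (0.5 nM final) addition; 16 hr later, live-cell protease fluorescence indicated cytotoxicity.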

[15] = qHTS assay to identify small molecule phospholipidosis (PLD) inducers (AID 1259344; active = well fitted curve in the direction sought with a large enough effect; an effect the other way counts as inactive or inconclusive)
In short: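 Accumulated phospholipid, stained red by LipidTOX during 24 h compound treatment of HepG2 cells at 37 C, is quantified from images as pit number and intensity, normalised per cell using Hoechst-stained nuclei.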

[16] = qHTS assay to identify small molecule HDAC inhibitors (AID 1259364); note: potency is the fitted concentration of half-maximal effect
In short: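 HCT-116 wt cells, 1,500/well, overnight attach. Compounds (DMSO) 2 h, 37 °C. HDAC-Glo I/II, 30 min RT. Luminescence.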

[17] = qHTS assay to identify small molecule HDAC inhibitors - cell viability counter screen (AID 1259365)
In short: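 To flag cytotoxic hits, 1,500 wild-type HCT-116 cells per well, plated the day before, receive test compounds for 2hr at 37 C before CellTiter-Glo reagent and a luminescence read.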

[18] = qHTS RealTime-Glo MT Cell Viability Assay in HEK293 cells - 24 hour (AID 1224886)
In short: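 Reads taken at 0, 8, 16, 24, 32 and 40 h from the same wells. HEK293 cells (600/well) carried RealTime-Glo reagents from seeding, with compound added after a 5 h settle at 37 C.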

[19] = molecular target: Estrogen receptor (Homo sapiens) (UniProt P03372); assay: qHTS assay to identify small molecule antagonists of the estrogen receptor alpha (ER-alpha) signaling pathway using the BG1 cell line in the presence of 0.1 nM 17-beta-estradiol (AID 1259244); note: nearly all actives have a fitted effect of over 50% in size
In short: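 Luciferase signal from VM7Luc4E2 ERE-reporter cells, co-dosed with test compound and 0.1 nM final 17beta-estradiol for 22 h, read with ONE-Glo.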

[20] = A CellTox Green Cytotoxicity Assay to monitor cytotoxicity in HEK293 cells - 32 hour (AID 1224881); note: nearly all actives have a fitted effect of over 40% in size
In short: as §4

Measured: Potency

Chain of Estrogen receptor (Homo sapiens) (P03372 whole entry, looked up): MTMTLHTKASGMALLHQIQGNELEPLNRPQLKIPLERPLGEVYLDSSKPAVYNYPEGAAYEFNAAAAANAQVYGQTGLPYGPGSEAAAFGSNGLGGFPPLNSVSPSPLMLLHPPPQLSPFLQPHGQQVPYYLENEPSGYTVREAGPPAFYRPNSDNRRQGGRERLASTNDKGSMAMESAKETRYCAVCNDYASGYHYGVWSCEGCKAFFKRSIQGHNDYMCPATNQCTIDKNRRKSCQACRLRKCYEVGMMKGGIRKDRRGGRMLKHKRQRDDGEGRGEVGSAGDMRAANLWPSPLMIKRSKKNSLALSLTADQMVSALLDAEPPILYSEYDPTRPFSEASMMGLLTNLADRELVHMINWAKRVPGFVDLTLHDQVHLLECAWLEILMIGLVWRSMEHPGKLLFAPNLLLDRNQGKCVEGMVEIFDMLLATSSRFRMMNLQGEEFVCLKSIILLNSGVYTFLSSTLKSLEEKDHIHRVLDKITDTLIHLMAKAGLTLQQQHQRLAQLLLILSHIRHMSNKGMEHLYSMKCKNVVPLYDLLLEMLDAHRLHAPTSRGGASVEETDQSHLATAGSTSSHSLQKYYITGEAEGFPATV

C1CCN2C[C@@H]3C[C@@H](CN4CCCC[C@@H]34)[C@H]2C1
not listed: [18] | [19] | [20]
inactive: all other assays above

C[Si]1(C)N[Si](C)(C)N[Si](C)(C)N1
not listed: [15] | [20]
inactive: all other assays above

CCCCC(CC)COC(=O)c1ccccc1 (configuration not stated)
not listed: [7] | [11] | [15] | [16] | [20]
inactive: all other assays above

CC(=O)OC(C(=O)c1ccccc1)c1ccccc1 (configuration not stated)
not listed: [9] | [15] | [18] | [20]
inactive: all other assays above

Cc1ccccc1C
not listed: [5] | [7] | [15]
inactive: all other assays above

NC(=O)NNC(N)=O
not listed: [15] | [20]
inactive: all other assays above

Cc1cc(O)c2c(c1)C(=O)c1cccc(O)c1C2=O
active: [16] 13.4 µM
not listed: [5] | [11] | [15]
inactive: all other assays above

C=CCOc1c(Br)cc(C(C)(C)c2cc(Br)c(OCC=C)c(Br)c2)cc1Br
not listed: [5] | [6] | [15]
inactive: all other assays above

COc1ccc(/C=N/NC(=O)c2ccncc2)cc1OC
not listed: [5] | [18]
inactive: all other assays above

CC(C)(C)c1ccc(C=O)cc1
not listed: [15] | [20]
inactive: all other assays above

CCCCOC(=O)C(=O)OCCCC
not listed: [5] | [11] | [15] | [19]
inactive: all other assays above

OCCCCCCCl
not listed: [5] | [6] | [15]
inactive: all other assays above

CCCCCCCCCCCCCC(=O)OC
not listed: [15] | [20]
inactive: all other assays above

CN[C@@H]1[C@@H](O)[C@@H](O[C@@H]2[C@H](O)[C@H](O[C@H]3OC(CN)=CC[C@H]3N)[C@@H](N)C[C@H]2N)OCC1(C)O (some centres not stated)
not listed: [5] | [6] | [18] | [19]
inactive: all other assays above

CCOc1ccc(NC(=O)OC(C)C)cc1OCC
not listed: [5] | [7] | [15] | [16] | [18] | [19]
inactive: all other assays above
